Here are results for eleven compounds from ChEMBL document CHEMBL1157539, “Thousands of chemical starting points for antimalarial lead identification” (Nature, 2010).

The structures appear in SMILES notation.

Format in all cases: functional
The test system of test [1] is Plasmodium falciparum. Nature of the test: GSK_TCMDC: Inhibition of Plasmodium falciparum 3D7 in whole red blood cells, using parasite LDH activity as an index of growth. Test compounds present at 2uM.
The subject of test [2] is Plasmodium falciparum. Nature of the test: GSK_TCMDC: Inhibition of Plasmodium falciparum Dd2 in whole red blood cells, using parasite LDH activity as an index of growth. Test compounds present at 2uM.
The next test concerns HepG2. The test can be described thus: GSK_TCMDC: Percent inhibition of human HepG2 cell line. Test compounds present at 10uM.

`Nc1nc(N)c2c(ccc3c2cnn3Cc2cccnc2)n1`: the Inhibition with Plasmodium falciparum [1] amounted to 95%; in the test on Plasmodium falciparum [2] it was 96%.

With `CCc1cc(COc2ccc(CNCCC(C)C)cc2I)c(OCc2ccccc2)c(COc2ccc(CNCCC(C)C)cc2I)c1.Cl`, the Inhibition in the test with Plasmodium falciparum [1] came out at 89%; in the test on Plasmodium falciparum [2], 15%.

In the case of `Cc1nc(C)c(-c2ccc(Oc3ccc(OC(F)(F)F)cc3)cc2)c(OC(=O)c2ccccc2)c1Cl`, the Inhibition in the test with Plasmodium falciparum [1] and in the test with Plasmodium falciparum [2] was 97% in each case.

`Cc1cc(=NN=Cc2ccccc2F)c2cc(C(F)(F)F)ccc2[nH]1`: the Inhibition in the test on Plasmodium falciparum [1] turned out to be 100%; in the test on Plasmodium falciparum [2], 67%; in the test on HepG2, 5%.

On to `CCOC(=O)NC1=NC(C)(C)N(OCc2ccc(Cl)c(Cl)c2)C(NC(=O)OCC)=N1`, for which the values for the Inhibition in the test with Plasmodium falciparum [1], in the test with Plasmodium falciparum [2] and with HepG2 were 98%, 4% and 65%, respectively.

With `Br.CC1(C)NC(N)=NC(=N)N1OCCSc1ccccc1`, the Inhibition in the test with Plasmodium falciparum [1] is 95%; in the test with Plasmodium falciparum [2], 95%; in the test with HepG2, 68%.

Take `O=C(O)c1ccc2nc(-c3ccccn3)c(-c3ccccn3)nc2c1`: the values for the Inhibition in the test on Plasmodium falciparum [1], in the test on Plasmodium falciparum [2] and in the test on HepG2 were 97%, 18% and 3%, respectively.

In the case of `O=C(NCc1ccc(C(F)(F)F)cc1)c1cccc(-c2nnc(-c3cccc(-c4cncnc4)c3)o2)c1`, the values for the Inhibition with Plasmodium falciparum [1], in the test with Plasmodium falciparum [2] and in the test on HepG2 were 96%, 79% and 13%, respectively.

Turning to `Cc1ccc(NC(=O)Cc2noc(CC3CCCN3C(=O)N[C@@H](C)c3ccccc3)n2)cc1` (stereo not given in full), the Inhibition with Plasmodium falciparum [1] stood at 95%; in the test on Plasmodium falciparum [2], 90%; in the test with HepG2, 1%.

Regarding `COc1ccc2nccc(N3CCC(O)(CCNCc4ccc5c(n4)NC(=O)CO5)CC3)c2n1.Cl`, the Inhibition in the test with Plasmodium falciparum [1] was 100%; in the test with Plasmodium falciparum [2] it was 24%; with HepG2, 18%.

In the case of `Cc1cnc(C(=O)Nc2cccc(-c3cccc(-c4nc5cc(F)ccc5[nH]4)c3)c2)cn1`, the Inhibition with Plasmodium falciparum [1] turned out to be 99%; with Plasmodium falciparum [2], 24%; in the test with HepG2 it was 25%.
